# Assay results published in PubChem BioAssay AID493034 (The Scripps Research Institute Molecular Screening Center, 2011).
# Hit rate of the full screen: of about 2,400 compounds, about 2,200 (92%) were called active. The set was probably picked from earlier hits. The list shows a part of the results. Unmarked numbers belong to inactive results.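 Rule for the calls: active = mean inhibition over triplicate runs exceeds the cutoff derived for the earlier primary screen (cut at about 25% in these data); inactive = the rest.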
# Molecular target: Platelet-activating factor acetylhydrolase IB subunit alpha2 (Homo sapiens) (UniProt P68402)
# Assay: inhibition of human PAFAH1B2 catalytic subunit – biochemical, fluorescence polarization, FP-rhodamine probe, triplicate, confirmation (AID 493034);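 note: 0% = enzyme with DMSO and 100% = wells lacking PAFAH1B2 protein; inhibitors lower polarization by leaving the probe unbound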
# Settings: recombinant PAFAH1B2, FP-rhodamine probe fluorescence polarization; at 3.39 µM; hits give high values
# Chain of Platelet-activating factor acetylhydrolase IB subunit alpha2 (Homo sapiens) (P68402 whole entry, looked up): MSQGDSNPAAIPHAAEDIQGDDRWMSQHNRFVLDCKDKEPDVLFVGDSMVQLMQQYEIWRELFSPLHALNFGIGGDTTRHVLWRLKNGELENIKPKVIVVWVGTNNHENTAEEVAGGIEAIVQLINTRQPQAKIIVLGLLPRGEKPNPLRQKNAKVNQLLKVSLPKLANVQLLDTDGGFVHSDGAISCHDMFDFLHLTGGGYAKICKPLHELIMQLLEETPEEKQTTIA
row,Compound,inhibition
1,O=C(NNS(=O)(=O)c1cccc(Cl)c1)c1cc(-c2ccc(F)cc2)nc2ccccc12,48.9% (active)
2,O=C(O)c1cccc(COc2ccc3c(c2)CCC3)c1,40% (active)
3,CC(C)(C)OC(=O)[C@H]1[C@H](c2ccc([N+](=O)[O-])cc2)C2(C(=O)c3ccccc3C2=O)C2c3ccccc3C=NN21 (some centres undefined),73.7% (active)
4,Cc1ccc(-c2csc(N)n2)cc1,63.1% (active)
5,CC1CCN(S(=O)(=O)c2ccc(NC(=O)CSc3nnnn3C)cc2)CC1,33.1% (active)
6,O=C(NCCSc1ncc(-c2ccc(F)cc2)[nH]1)c1ccc2c(c1)OCO2,20.8%
7,COc1oc(C(=O)NC2CCCCC2)c(-c2ccc(Cl)cc2)c1S(=O)(=O)c1ccccc1,11.3%
8,Cc1nn(-c2ccccc2)c(Cl)c1CN(C(=O)CCl)c1ccc(Cl)cc1,21.7%
9,Cc1ccc(S(=O)(=O)Nc2ccccc2-c2ccccc2NS(=O)(=O)c2ccc(C)cc2)cc1,43.8% (active)
10,CCOC(=O)C1CCCN(C(=O)Cc2c(C(=O)O)[nH]c3ccccc23)C1 (centres undefined),28.4% (active)
11,CCCn1cnc2cc(NCc3ccc(Br)cc3)ccc21,33.7% (active)
12,CCc1ccc(-c2nc(CSCC(=O)N3CCN(c4ccccn4)CC3)c(C)o2)cc1,53% (active)
13,O=C1OC[C@@H]2CCCN2C(=O)[C@@H](CC(=O)N(CCO)Cc2ccccc2)C/C=C\C[C@H]1Cc1ccc(F)cc1,29.1% (active)
14,O=C(NNC(=S)NC(=O)C12CC3CC(CC(C3)C1)C2)c1ccncc1,38.2% (active)
15,N#Cc1c(-c2ccccc2)nc(SCC(=O)Nc2ccc(OC(F)(F)Cl)cc2)[nH]c1=O,76.1% (active)
16,O=C(O)c1ccn2c(C(=O)c3ccc(Cl)cc3)c(-c3ccccc3)cc2c1,62.6% (active)
17,CCCCOc1ccc(CNC(=O)NS(=O)(=O)c2ccc(OCC(C)C)cc2)cc1,57.7% (active)
18,O=S(=O)(Nc1ncccn1)c1ccc(NC(=S)NCCc2ccc(Cl)cc2)cc1,36.6% (active)
19,O=C(/C=C/c1ccc(O)c(O)c1)OCCc1ccccc1,19.7%
20,CN(C(=O)Cc1c(C(=O)O)n(C)c2ccccc12)c1ccc(Cl)cc1,41.1% (active)
21,O=C(O)c1[nH]c2ccccc2c1C(c1ccccc1)c1c(C(=O)O)[nH]c2ccccc12,75.9% (active)
22,COc1ccc(NC(=O)O/N=C/c2ccc(Br)cc2)cc1,7.26%

row,Compound,inhibition
1,CC(=O)C[C@@H](O)CC(=O)[C@H]1OC(=O)CCCCCCCCc2ccccc21,43.6% (active)
2,COc1ccccc1NC(=O)COC(=O)C12CC3CC(CC(Br)(C3)C1)C2,26.2% (active)
3,O=S(=O)(c1ccc(Cl)cc1)N1CCCC(C(F)(F)F)C1 (centres undefined),22.5%
4,O=C(c1cc([N+](=O)[O-])ccc1N1CCN(S(=O)(=O)c2ccc(Cl)c(Cl)c2)CC1)N1CCOCC1,27.3% (active)
5,CCOC(=O)CSc1nnc(NC(=O)CN2CCN(C=O)CC2)s1,3.79%
6,CN(Cc1cccs1)C(=O)CCNS(=O)(=O)c1ccc(Br)cc1,21.4%
7,Nc1nc(-c2ccccc2)cs1,35.5% (active)
8,Cc1ccc(S(=O)(=O)Oc2ccc(C3C4=C(CCCC4=O)N(CCC(=O)O)C4=C3C(=O)CCC4)cc2Cl)cc1,33.9% (active)
9,CC(C)CCNC(=O)Cc1c(C(=O)O)[nH]c2ccc(Cl)cc12,43.9% (active)
10,CCCCc1cc(=O)oc2cc(C)cc(OCC(=O)NC(Cc3ccc(Cl)cc3)C(=O)O)c12 (centres undefined),22.2%
11,COc1ccccc1N1CCN(S(=O)(=O)c2ccc(Cl)cc2)CC1,24.1%
12,CCCCCCCCCCCCCC(=O)O,22.4%
13,O=S(=O)(Nc1ccc2cn[nH]c2c1)c1ccc(Cl)cc1,18.1%
14,COC(=O)c1sc(-c2ccc(Cl)cc2)cc1NC(=O)COCC(=O)O,11.5%
15,N#Cc1c(-c2ccccc2)nc(SCC(=O)N(c2ccccc2)c2ccccc2)[nH]c1=O,38.8% (active)
16,N=c1c(S(=O)(=O)c2ccc(Cl)cc2)cc2c(=O)n3ccccc3nc2n1CCN1CCOCC1,22.3%
17,Cc1nc(N)nc(N)c1/C=C/C(C)(C)c1ccc(Cl)cc1,66.2% (active)
18,CCC(=O)Nn1cnc2c(c1=O)C1(CCCCC1)Cc1ccccc1-2,19.9%
19,O=C(Nc1nc2ccc(S(=O)(=O)N3CCCCC3)cc2s1)c1ccncc1,20.7%
20,Oc1[nH]c2ccc(Br)cc2c1N=Nc1nn[nH]n1,69.4% (active)
21,COc1ccc(S(=O)(=O)Nc2ccc3c(c2)C(=O)N([C@H](C)CO)C[C@H](C)[C@@H](CN(C)S(=O)(=O)c2ccccc2)O3)cc1,22.7%
22,CNc1nc(NCCOC23CC4CC(CC(C4)C2)C3)nc(OCC(F)(F)F)n1,22.2%

row,Compound,inhibition
1,C[C@H](CO)N1C[C@H](C)[C@@H](CN(C)C(=O)Nc2ccc(C(F)(F)F)cc2)Oc2c(NC(=O)Nc3ccc4c(c3)OCO4)cccc2C1=O,44.2% (active)
2,O=C(NCc1ccccc1)C12CC3CC(CC(Br)(C3)C1)C2,27.1% (active)
3,O=C(CC1CC2CCC1C2)Nc1nc(-c2ccccn2)cs1 (centres undefined),45.4% (active)
4,CCN(CC(=O)Nc1ccc(NC(C)=O)cc1)Cc1c(O)ccc2cc(Br)ccc12,59.1% (active)
5,CC(=O)N1CCOc2ccc(S(=O)(=O)NCc3ccc(C)cc3)cc21,23.4%
6,COc1cc(/C=N/NS(=O)(=O)c2ccc(C(C)(C)C)cc2)cc([N+](=O)[O-])c1O,14.5%
7,Cc1ccc(-c2csc(NCCn3c(C)nc4cc(C(F)(F)F)ccc43)n2)cc1,23.5%
8,CC(C)c1ccc(-c2nc(N3CCOCC3)[nH]c(=O)c2C#N)cc1,23.2%
9,Cc1ccc2c(c1)C=CC(C)N2C(=O)c1ccccc1 (centres undefined),21.4%
10,O=C(O)CCc1ccc(-c2ccc(Br)cc2)n1-c1ccc(O)cc1,31.6% (active)
11,O=C1OC[C@@H]2CCCN2C(=O)[C@H](CC(=O)N(CCO)Cc2ccccc2)C/C=C\C[C@H]1Cc1ccc(F)cc1,33.2% (active)
12,COC(=O)c1c(NC(=O)C2C3CCC(O3)C2C(=O)O)sc2c1CCCCCC2 (centres undefined),39.5% (active)
13,Cc1ccc(NC(=O)CN(C)C(=O)c2ccc3[nH]c4c(c3c2)CC(C)CC4)cc1 (centres undefined),47.5% (active)
14,O=C(NCc1cccnc1)C(=O)Nc1nc(C23CC4CC(CC(C4)C2)C3)cs1,23.7%
15,Cc1ccc(SCc2cn3c(C)csc3n2)cc1,59.7% (active)
16,CC(C)(C)NC(=O)C(=O)NNC(=O)COc1ccc(Br)cc1,23.5%
17,O=C(O)CCn1cc(/C=C/C(=O)c2ccc(Cl)cc2)c(-c2cccc(Br)c2)n1,47.4% (active)
18,S=c1[nH]nc(CSCCOc2ccc(Cl)cc2Cl)o1,23.3%
19,O=C(CNS(=O)(=O)c1ccccc1)NCC(=O)OCc1ccc(Br)cc1,23.9%
20,NC1=NC(=O)/C(=C/c2cn(CCC(=O)O)nc2-c2ccc(F)cc2)S1,38.2% (active)
